# Measurements: PubChem BioAssay AID488932 (Broad Institute, 2010)
# Entries with a potency or affinity are not part of this list. The source made the active and inactive calls.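 Rule for the calls: active = growth signal falls, with fitted half-maximal dose at most ten times the top valid dose; inconclusive = flat curve with a partial drop, or a poorly fitting curve; inactive = the rest, including compounds that raise signal.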
# Assay: single-agent toxicity toward C. albicans – CaCi-2 strain, no fluconazole, dry powder, set 4, counter-screen for reversing antifungal drug resistance, dose response (AID 488932)
# Settings: C. albicans CaCi-2 (fluconazole-resistant clinical isolate) growth, Alamar Blue, 48 h; series mostly up to 26 µM
row,SMILES,outcome
1,CC1CN(c2ccnc3cc(Cl)ccc23)CCN1C(=O)c1ccc(Cl)cc1 (stereo not drawn),inactive
2,Cc1ccc(C(=O)N2CCN(c3ccnc4cc(Cl)ccc34)CC2)cc1,inactive
3,O=C(c1ccc(Cl)nc1)N1CCN(c2ccnc3cc(Cl)ccc23)CC1,inactive
4,O=C(c1ccc(Cl)cc1)C1CCN(c2ccnc3cc(Cl)ccc23)CC1,inactive
5,CCCC(=O)N1CCN(c2ccnc3cc(Cl)ccc23)CC1,inactive
6,COc1cccc2c(N3CCN(C(=O)c4ccc(Cl)cc4)CC3)cc(C)nc12,inactive
7,Cc1ccc(N2CCN(C(=O)c3ccc(Cl)cc3)CC2)nn1,inactive
8,O=C(c1ccc(F)cc1)N1CCN(c2ccnc3cc(Cl)ccc23)CC1,inactive
9,CC(C)CC(=O)N1CCN(c2ccnc3cc(Cl)ccc23)CC1,inactive
10,CCCCNC(=O)N1CCN(c2ccnc3cc(Cl)ccc23)CC1,inactive
11,O=C(c1ccc(Cl)cc1)N1CCN(c2cc(C(F)(F)F)nc3ccccc23)CC1,inactive
12,O=C(c1ccccc1Cl)N1CCN(c2ccnc3cc(Cl)ccc23)CC1,inactive
13,COc1cccnc1N1CCN(C(=O)c2ccc(Cl)cc2)CC1,inactive
14,COc1ccc(C(=O)N2CCN(c3ccnc4cc(Cl)ccc34)CC2)cc1,inactive
15,O=C(c1ccc(Cl)cc1)N1CCN(c2nc3ccccc3s2)CC1,inactive
16,O=C(c1ccc(Cl)cc1)N1CCN(c2ncccn2)CC1,inactive
17,O=C(c1ccc(Cl)cc1)N1CCN(c2ccnc3ccc(Cl)cc23)CC1,inactive
18,O=C(c1ccc(Cl)cc1)N1CCCN(c2ccnc3cc(Cl)ccc23)CC1,inactive
19,O=C(c1ccc(Cl)cc1)N1CCN(c2nc3ccccc3o2)CC1,inactive
20,COc1ccc2c(N3CCN(C(=O)c4ccc(Cl)cc4)CC3)ccnc2c1,inactive
21,O=C(c1ccc(Cl)cn1)N1CCN(c2ccnc3cc(Cl)ccc23)CC1,inactive
22,O=C(C1CC1)N1CCN(c2ccnc3cc(Cl)ccc23)CC1,inactive
23,O=C(Nc1ccc(C(F)(F)F)cc1)N1CCN(c2ccnc3cc(Cl)ccc23)CC1,inactive
